# Reference: PubChem BioAssay (EPA / NIEHS)
# Inconclusive results are not listed. A structure can be active in one record and inactive in another. Calls of active or inactive are those of the source. The calls were made as follows, unless noted: active = hit-call score of the fitted dose curve at least 0.9, where 1 is the maximum; inconclusive = response in the unintended direction; inactive = score below 0.9.
# Experiments:
# [1] = read-out: Cytochrome P450 2C19 (Homo sapiens) (UniProt P33261); experiment: CLD_CYP2C19_6hr: CellzDirect (CLD) Gene Expression Assay for xenobiotic metabolism (CYP2C19) at 6 hours (AID 2283678)
# Method in brief: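 CYP2C19 transcript induction was quantified by quantitative nuclease protection assay with chemiluminescent read-out, 6 h after dosing. Cells were primary human hepatocytes from two donor preparations, given fresh dosing solutions daily in 0.2% DMSO vehicle. Activity was relative to DMSO.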
# [2] = CCTE_Padilla_ZF_144hpf_TERATOSCORE: (Legacy) CCTE's 144 Hour Post-fertilization zebrafish Assay Teratoscore, Padilla Lab (AID 2283679; active = hit-call score of the fitted dose curve at least 0.9, where 1 is the maximum; inactive = score below 0.9;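 as to AC50: zebrafish embryos with chorions exposed by immersion from 6-8 hpf to 5 dpf with daily renewal; teratogenicity score from eye scoring of death hatching and malformations at 144 hpf; higher score means more developmental defects relative to DMSO baseline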)
# Method in brief: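 Larvae scored by eye at 144 hpf for death, hatching and malformations after a day in clean Hanks'. Before that, daily-renewed exposure at 80 uM (0.4% DMSO, 26C) from roughly 6-8 hpf through 5 dpf, 4 embryos per chemical.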
# [3] = read-out: Glyceraldehyde-3-phosphate dehydrogenase (Homo sapiens) (UniProt P04406); experiment: CLD_GAPDH_6hr: CellzDirect (CLD) Gene Expression Assay for Baseline Control (Glyceraldehyde 3-phosphate dehydrogenase) at 6 hours (AID 2283681);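 also: active means increased signal relative to DMSO vehicle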
# Method in brief: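 GAPDH baseline-control readout from qNPA (S1 nuclease digestion, probe hybridization, chemiluminescence) in lysates of cultured human hepatocytes harvested 6 h post-dosing. Chemicals tested at multiple concentrations versus 0.2% DMSO vehicle; microscopy-based cytotoxicity flagged yes/no.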
# [4] = read-out: ABC Transporter (ABCB1), ABCB1 (gene 5243); experiment: CLD_ABCB1_24hr: CellzDirect (CLD) Gene Expression Assay for ABC Transporter (ABCB1) at 24 hours (AID 2283684);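 as to AC50: potency for increase in ABCB1 mRNA relative to DMSO vehicle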
# Method in brief: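 ABCB1 mRNA induction versus 0.2% DMSO vehicle was read by qNPA chemiluminescence at 24 h. Cultured human hepatocytes from two donor preparations received daily fresh dosing, and phase-contrast cytotoxicity calls were annotated alongside the data.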
# [5] = read-out: Cytochrome P450 3A4 (Homo sapiens) (UniProt P08684); experiment: CLD_CYP3A4_24hr: CellzDirect (CLD) Gene Expression Assay for xenobiotic metabolism (CYP3A4) at 24 hours (AID 2283689)
# Method in brief: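 CYP3A4 mRNA induction read by quantitative nuclease protection (chemiluminescence) 24 hr after dosing. Cultured human hepatocytes (two donor preparations) treated daily, vehicle 0.2% DMSO; phase-contrast morphology annotates cytotoxicity.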
# [6] = read-out: Glyceraldehyde-3-phosphate dehydrogenase (Homo sapiens) (UniProt P04406); experiment: CLD_GAPDH_24hr: CellzDirect (CLD) Gene Expression Assay for Baseline Control (Glyceraldehyde 3-phosphate dehydrogenase) at 24 hours (AID 2283692)
# Method in brief: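 GAPDH baseline-control readout: qNPA chemiluminescent mRNA signal in human primary hepatocytes harvested 24 h after daily dosing, normalised to 0.2% DMSO with positive fitting direction; cytotoxicity annotated by phase-contrast morphology.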
# [7] = read-out: sulfotransferase (SULT2A), SULT2A1 (gene 6822); experiment: CLD_SULT2A_24hr: CellzDirect (CLD) Gene Expression Assay for sulfotransferase (SULT2A) at 24 hours (AID 2283694)
# Method in brief: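 mRNA is measured by qNPA: probe hybridisation, S1 nuclease digestion, chemiluminescence, in lysates from human primary hepatocytes harvested 24 h after daily dosing. Vehicle was 0.2% DMSO. Phase-contrast microscopy flagged cytotoxicity (yes/no).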
# [8] = read-out: Cytochrome P450 3A4 (Homo sapiens) (UniProt P08684); experiment: CLD_CYP3A4_48hr: CellzDirect (CLD) Gene Expression Assay for xenobiotic metabolism (CYP3A4) at 48 hours (AID 2283698)
# Method in brief: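 CYP3A4 induction read by qNPA chemiluminescence after 48 h, with fresh dosing solutions on consecutive days, in cultured human hepatocytes (two donors). Vehicle 0.2% DMSO as baseline; microscopy-based cytotoxicity annotated yes/no alongside data.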
# [9] = read-out: xenobiotic metabolism (CYP1A1), CYP1A1 (gene 1543); experiment: CLD_CYP1A1_48hr: CellzDirect (CLD) Gene Expression Assay for xenobiotic metabolism (CYP1A1) at 48 hours (AID 2283705)
# Method in brief: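 CYP1A1 transcript measured by quantitative nuclease protection (chemiluminescent) 48 h after two daily treatments of human hepatocyte cultures, versus 0.2% DMSO. Morphology-based cytotoxicity flags accompany data; two donor preparations used.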
# [10] = read-out: Glyceraldehyde-3-phosphate dehydrogenase (Homo sapiens) (UniProt P04406); experiment: CLD_GAPDH_48hr: CellzDirect (CLD) Gene Expression Assay for Baseline Control (Glyceraldehyde 3-phosphate dehydrogenase) at 48 hours (AID 2283706);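 also: active means higher GAPDH mRNA than DMSO vehicle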
# Method in brief: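 GAPDH baseline-control readout: qNPA chemiluminescent mRNA quantitation in human liver primary cells 48 h after daily dosing on two consecutive days, vehicle 0.2% DMSO; gain of signal fitted against DMSO, cytotoxicity flagged by phase-contrast morphology.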
# [11] = read-out: sulfotransferase (SULT2A), SULT2A1 (gene 6822); experiment: CLD_SULT2A_48hr: CellzDirect (CLD) Gene Expression Assay for sulfotransferase (SULT2A) at 48 hours (AID 2283710);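 also: hits raise SULT2A1 transcript above the 0.2% DMSO vehicle baseline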
# Method in brief: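 SULT2A1 transcript measured by qNPA chemiluminescence in human primary hepatocyte cultures after 48 h, with fresh dosing solutions on two consecutive days; gain-of-signal fitting against 0.2% DMSO vehicle; cytotoxicity annotated from phase-contrast morphology.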
# [12] = STM_H9_OrnithineISnorm_perc: Stemina devTOX quickPredict H9 human embryonic stem cell (hESC)-based Assay for Ornithine (ORN) Metabolite Biomarker, Normalized (AID 2283712; active = hit-call score of the fitted dose curve at least 0.9, where 1 is the maximum; inactive = score below 0.9;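 also: ornithine released into spent medium during last day measured by mass spectrometry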)
# Method in brief: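 Metabolite endpoint from spent media of pluripotent H9 cells treated 72 h with daily re-feeding; ornithine measured by UPLC-HRMS against its 13C spike-in and referenced to the median 0.1% DMSO vehicle response.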
# [13] = read-out: Cytochrome P450 2B6 (Homo sapiens) (UniProt P20813); experiment: CLD_CYP2B6_6hr: CellzDirect (CLD) Gene Expression Assay for xenobiotic metabolism (CYP2B6) at 6 hours (AID 2283677);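 also: actives raise CYP2B6 transcript above DMSO baseline so AC50 marks an inducer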
# Method in brief: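 CYP2B6 transcript levels, read by chemiluminescent qNPA, were fitted for increase versus DMSO baseline; cultured human liver hepatocytes from two donor preparations were harvested 6 h after exposure to test chemicals at multiple concentrations.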
# [14] = CLD_ACTIN_6hr: CellzDirect (CLD) Gene Expression Assay for Baseline Control (Actin) at 6 hours (AID 2283676);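 also: active means increased actin mRNA relative to DMSO vehicle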
# Method in brief: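 Baseline actin transcript level measured by qNPA (S1 nuclease protection, chemiluminescence) in human hepatocyte cultures 6 h after chemical exposure; 0.2% DMSO vehicle as reference, cytotoxicity noted from morphology.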
# [15] = read-out: Cytochrome P450 2C9 (Homo sapiens) (UniProt P11712); experiment: CLD_CYP2C9_24hr: CellzDirect (CLD) Gene Expression Assay for xenobiotic metabolism (CYP2C9) at 24 hours (AID 2283688)
# Method in brief: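 Induction of CYP2C9 mRNA was quantified by quantitative nuclease protection assay (chemiluminescence), gain of signal versus 0.2% DMSO vehicle, 24 h after dosing. Human primary hepatocytes (two donors) received fresh chemical daily at multiple concentrations; morphology-based cytotoxicity flagged yes/no.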
# [16] = read-out: glucuronosyltransferase (UGT1A1), UGT1A1 (gene 54658); experiment: CLD_UGT1A1_24hr: CellzDirect (CLD) Gene Expression Assay for glucuronosyltransferase (UGT1A1) at 24 hours (AID 2283696)
# Method in brief: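 UGT1A1 transcript induction was measured by quantitative nuclease protection assay (chemiluminescence) in human hepatocyte cultures 24 h after daily fresh dosing, with 0.2% DMSO as vehicle and baseline.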
# [17] = read-out: HMG-CoA synthase (HMGCS2), HMGCS2 (gene 3158); experiment: CLD_HMGCS2_6hr: CellzDirect (CLD) Gene Expression Assay for HMG-CoA synthase (HMGCS2) at 6 hours (AID 2283682);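 also: actives raise HMGCS2 transcript above the 0.2% DMSO vehicle baseline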
# Method in brief: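 HMGCS2 transcript induction read by quantitative nuclease protection with chemiluminescence, 6 h after dosing of primary human hepatocytes. Baseline was 0.2% DMSO vehicle; phase-contrast morphology gave a yes/no cytotoxicity annotation.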
# Cytochrome P450 2C19 (Homo sapiens), sequence (P33261 whole entry, looked up): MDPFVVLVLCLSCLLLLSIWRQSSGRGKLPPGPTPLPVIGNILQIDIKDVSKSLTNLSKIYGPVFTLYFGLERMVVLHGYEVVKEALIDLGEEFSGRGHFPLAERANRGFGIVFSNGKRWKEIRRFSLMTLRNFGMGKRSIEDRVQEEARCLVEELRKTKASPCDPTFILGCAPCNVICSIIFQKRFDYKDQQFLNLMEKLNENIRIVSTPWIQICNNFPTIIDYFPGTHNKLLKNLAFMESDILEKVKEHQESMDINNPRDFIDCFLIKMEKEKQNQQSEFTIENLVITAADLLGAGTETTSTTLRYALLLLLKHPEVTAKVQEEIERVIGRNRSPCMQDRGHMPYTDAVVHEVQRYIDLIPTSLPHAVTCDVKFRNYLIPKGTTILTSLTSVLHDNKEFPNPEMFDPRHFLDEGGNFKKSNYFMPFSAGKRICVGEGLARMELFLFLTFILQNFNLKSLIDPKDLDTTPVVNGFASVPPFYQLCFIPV
# Cytochrome P450 3A4 (Homo sapiens), sequence (P08684 whole entry, looked up): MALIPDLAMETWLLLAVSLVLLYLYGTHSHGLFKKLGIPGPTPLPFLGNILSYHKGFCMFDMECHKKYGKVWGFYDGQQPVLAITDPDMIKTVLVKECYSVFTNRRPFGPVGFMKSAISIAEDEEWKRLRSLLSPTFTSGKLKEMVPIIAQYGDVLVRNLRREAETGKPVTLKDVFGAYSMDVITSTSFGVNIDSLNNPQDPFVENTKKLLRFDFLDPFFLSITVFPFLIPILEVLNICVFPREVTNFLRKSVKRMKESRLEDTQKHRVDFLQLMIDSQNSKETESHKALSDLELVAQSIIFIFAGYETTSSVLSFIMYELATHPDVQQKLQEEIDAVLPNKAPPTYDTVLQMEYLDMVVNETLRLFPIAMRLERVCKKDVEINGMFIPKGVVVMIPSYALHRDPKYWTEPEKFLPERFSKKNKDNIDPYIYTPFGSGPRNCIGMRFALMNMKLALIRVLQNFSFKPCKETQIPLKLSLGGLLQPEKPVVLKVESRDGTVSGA
# Glyceraldehyde-3-phosphate dehydrogenase (Homo sapiens), sequence (P04406 whole entry, looked up): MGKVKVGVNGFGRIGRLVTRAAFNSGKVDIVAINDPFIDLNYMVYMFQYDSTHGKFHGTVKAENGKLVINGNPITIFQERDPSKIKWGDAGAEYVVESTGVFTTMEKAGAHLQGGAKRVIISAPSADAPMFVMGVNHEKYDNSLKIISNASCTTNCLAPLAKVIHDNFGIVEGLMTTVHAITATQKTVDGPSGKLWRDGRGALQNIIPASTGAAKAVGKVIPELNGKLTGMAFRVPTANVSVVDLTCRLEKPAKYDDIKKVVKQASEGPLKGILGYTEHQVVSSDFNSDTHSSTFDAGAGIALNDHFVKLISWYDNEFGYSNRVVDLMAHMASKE
structure (smiles),measurement,setting,value
OB(O)O,outcome,[1],inactive
same,outcome,[2],inactive
same,outcome,[3],inactive
same,outcome,[4],inactive
same,outcome,[5],inactive
same,outcome,[6],inactive
same,outcome,[7],inactive
same,outcome,[8],inactive
same,outcome,[9],inactive
same,outcome,[10],inactive
same,outcome,[11],inactive
same,outcome,[12],inactive
S=C(S)NCCNC(=S)S.[Mn+2].[S-]C([S-])=NCCN=C([S-])[S-].[Zn+2],AC50,[13],2.55 µM (active)
same,AC50,[2],29.3 µM (active)
same,outcome,[2],inactive
same,AC50,[4],1.5 µM (active)
same,outcome,[5],inactive
same,outcome,[6],inactive
same,AC50,[9],0.252 µM (active)
same,outcome,[10],inactive
same,outcome,[12],inactive
COCCO,outcome,[14],inactive
same,outcome,[1],inactive
same,outcome,[2],inactive
same,outcome,[3],inactive
same,outcome,[4],inactive
same,outcome,[15],inactive
same,outcome,[6],inactive
same,outcome,[7],inactive
same,outcome,[8],inactive
same,outcome,[9],inactive
same,outcome,[10],inactive
same,outcome,[11],inactive
C[C@]12C[C@H](O)[C@H]3[C@@H](CCC4=CC(=O)CC[C@@]43C)[C@@H]1CC[C@@H]2C(=O)CO,outcome,[2],inactive
same,AC50,[12],77 µM (active)
CCOC(=O)[C@H](C)Oc1ccc(Oc2nc3ccc(Cl)cc3o2)cc1,outcome,[14],inactive
same,outcome,[3],inactive
same,outcome,[15],inactive
same,outcome,[6],inactive
same,outcome,[7],inactive
same,outcome,[16],inactive
same,outcome,[8],inactive
same,outcome,[9],inactive
same,outcome,[10],inactive
same,outcome,[11],inactive
CCN(Cc1c(F)cccc1Cl)c1c([N+](=O)[O-])cc(C(F)(F)F)cc1[N+](=O)[O-],AC50,[13],0.419 µM (active)
same,AC50,[2],0.00783 µM (active)
same,AC50,[5],1.45 µM (active)
same,AC50,[8],1.9 µM (active)
same,AC50,[9],1.22 µM (active)
same,outcome,[11],inactive
same,AC50,[12],17.2 µM (active)
CCOC(=O)COc1cc(-n2ncc(C(F)(F)F)c(C)c2=O)c(F)cc1Cl,AC50,[13],2.49 µM (active)
same,AC50,[2],0.458 µM (active)
same,outcome,[3],inactive
same,outcome,[17],inactive
same,outcome,[4],inactive
same,AC50,[5],20 µM (active)
same,outcome,[6],inactive
same,AC50,[8],5.32 µM (active)
same,outcome,[9],inactive
same,outcome,[10],inactive
same,outcome,[11],inactive
C[C@]12CC[C@@H]3c4ccc(O)cc4C[C@@H](CCCCCCCCCS(=O)CCCC(F)(F)C(F)(F)F)[C@H]3[C@@H]1CC[C@@H]2O (stereo partly specified),outcome,[2],inactive
CCCCOC(=O)C(C)Oc1ccc(Oc2ccc(C(F)(F)F)cn2)cc1 (stereo unspecified),outcome,[13],inactive
same,AC50,[2],16.1 µM (active)
same,outcome,[3],inactive
same,outcome,[17],inactive
same,outcome,[15],inactive
same,outcome,[5],inactive
same,outcome,[7],inactive
same,outcome,[8],inactive
same,outcome,[10],inactive
same,outcome,[11],inactive
same,outcome,[12],inactive
c1ccc(Nc2ccccc2)cc1,AC50,[13],9.66 µM (active)
same,outcome,[1],inactive
same,AC50,[2],64 µM (active)
same,outcome,[17],inactive
same,outcome,[15],inactive
same,outcome,[5],inactive
same,outcome,[7],inactive
same,outcome,[8],inactive
same,outcome,[9],inactive
same,AC50,[11],3.48 µM (active)
CCCCCOC(=O)COc1cc(N2C(=O)C3=C(CCCC3)C2=O)c(F)cc1Cl,AC50,[13],20 µM (active)
same,outcome,[1],inactive
same,AC50,[2],3.14 µM (active)
same,outcome,[3],inactive
same,outcome,[4],inactive
same,outcome,[15],inactive
same,AC50,[5],4.01 µM (active)
same,outcome,[6],inactive
same,outcome,[7],inactive
same,outcome,[8],inactive
same,outcome,[9],inactive
same,outcome,[10],inactive
same,AC50,[12],0.104 µM (active)
N[C@@H](Cc1cc(I)c(Oc2ccc(O)c(I)c2)c(I)c1)C(=O)O,AC50,[2],0.331 µM (active)
same,outcome,[12],inactive
C#C[C@]1(O)CC[C@H]2[C@@H]3CCC4=CC(=O)CC[C@@H]4[C@H]3CC[C@@]21CC,outcome,[2],inactive
Cc1nn(C)c(Oc2ccccc2)c1C=NOCc1ccc(C(=O)OC(C)(C)C)cc1,outcome,[14],inactive
same,AC50,[2],0.213 µM (active)
same,outcome,[3],inactive
same,outcome,[4],inactive
same,outcome,[5],inactive
same,outcome,[7],inactive
same,outcome,[8],inactive
same,outcome,[9],inactive
same,outcome,[10],inactive
same,outcome,[11],inactive
same,AC50,[12],0.0118 µM (active)
CCOC(=O)c1ccc(O)cc1,AC50,[2],62.6 µM (active)
CCCCC(CC)COC(=O)c1ccccc1C(=O)O (stereo unspecified),AC50,[13],4.36 µM (active)
same,outcome,[1],inactive
same,AC50,[2],0.608 µM (active)
same,outcome,[3],inactive
same,outcome,[17],inactive
same,outcome,[4],inactive
same,outcome,[15],inactive
same,outcome,[6],inactive
same,outcome,[7],inactive
same,outcome,[9],inactive
same,outcome,[10],inactive
same,outcome,[11],inactive
same,AC50,[12],341 µM (active)
O=C(c1ccccc1)C1CCCCC1,outcome,[2],inactive
CCCCOCCOCCOCc1cc2c(cc1CCC)OCO2,AC50,[13],1.27 µM (active)
same,AC50,[2],15.3 µM (active)
same,outcome,[4],inactive
same,outcome,[15],inactive
same,outcome,[7],inactive
same,AC50,[9],12 µM (active)
same,AC50,[11],12 µM (active)
O=C(c1ccc(O)cc1O)c1ccc(O)cc1O,AC50,[2],95.2 µM (active)
same,AC50,[12],51.1 µM (active)
